About 7,900 targets were measured; listed, in parts, are those with a hit and a random draw of the rest. About 0.6% of all pairs of compound and target were hits.
Each target was assayed with c1cn2cc(-c3ccc4cn[nH]c4c3)nc(Nc3ccc(N4CCOCC4)cc3)c2n1 [entospletinib] (assay: log2 fold change, soluble protein after heating vs DMSO (PISA); higher = thermal stabilisation; K562 cells, 10 uM, 30 min; active = over 0.2 and 3.5 SD of the protein, either way, in both replicates (recomputed)).
In short: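 K562 cells at 2×10^6 cells/mL were given 10 μM compound for 30 min. Aliquots then went through 3 min of heating across 48°C-58°C, were pooled, and were extracted in PBS with 0.5% NP-40 at 4°C, and the supernatant after 21,000xg for 90 min was quantified by TMTpro 16plex LC-MS/MS with channel sums equalised. Thermal stability relative to control samples, from duplicates, is given as log2 fold change.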

Chain of UniProt Q9H307 (Q9H307 whole entry, looked up): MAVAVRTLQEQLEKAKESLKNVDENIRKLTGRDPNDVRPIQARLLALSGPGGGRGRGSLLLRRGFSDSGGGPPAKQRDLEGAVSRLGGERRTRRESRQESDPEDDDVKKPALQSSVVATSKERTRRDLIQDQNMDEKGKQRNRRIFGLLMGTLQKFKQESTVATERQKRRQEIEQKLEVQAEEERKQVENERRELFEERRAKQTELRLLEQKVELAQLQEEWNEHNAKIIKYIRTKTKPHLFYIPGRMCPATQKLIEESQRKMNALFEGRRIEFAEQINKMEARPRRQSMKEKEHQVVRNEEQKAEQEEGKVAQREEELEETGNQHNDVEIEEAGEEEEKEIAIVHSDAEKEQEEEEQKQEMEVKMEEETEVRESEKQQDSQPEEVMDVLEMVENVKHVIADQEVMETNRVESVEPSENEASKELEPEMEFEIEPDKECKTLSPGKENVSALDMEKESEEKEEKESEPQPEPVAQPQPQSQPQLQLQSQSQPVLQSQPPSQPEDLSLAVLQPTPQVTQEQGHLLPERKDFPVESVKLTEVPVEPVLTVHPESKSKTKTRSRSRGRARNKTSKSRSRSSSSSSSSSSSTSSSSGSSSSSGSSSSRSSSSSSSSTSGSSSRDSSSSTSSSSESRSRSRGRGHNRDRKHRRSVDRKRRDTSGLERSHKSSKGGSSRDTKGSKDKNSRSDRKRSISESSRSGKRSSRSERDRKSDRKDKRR
Chain of UniProt Q9UKL6 (Q9UKL6 whole entry, looked up): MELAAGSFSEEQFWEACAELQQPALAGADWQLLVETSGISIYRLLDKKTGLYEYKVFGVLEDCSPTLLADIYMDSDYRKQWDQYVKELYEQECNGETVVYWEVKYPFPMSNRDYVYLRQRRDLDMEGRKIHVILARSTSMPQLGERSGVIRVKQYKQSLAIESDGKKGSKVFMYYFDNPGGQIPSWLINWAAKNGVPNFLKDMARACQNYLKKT
Chain of UniProt Q9Y478 (Q9Y478 whole entry, looked up): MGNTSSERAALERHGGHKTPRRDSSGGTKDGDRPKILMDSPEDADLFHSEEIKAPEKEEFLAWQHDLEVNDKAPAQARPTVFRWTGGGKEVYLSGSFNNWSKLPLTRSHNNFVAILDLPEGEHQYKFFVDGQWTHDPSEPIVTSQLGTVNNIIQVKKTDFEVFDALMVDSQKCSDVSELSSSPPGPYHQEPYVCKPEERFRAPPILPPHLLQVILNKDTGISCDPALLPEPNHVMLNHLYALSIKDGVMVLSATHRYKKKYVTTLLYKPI
Chain of UniProt Q9UMR5 (Q9UMR5 whole entry, looked up): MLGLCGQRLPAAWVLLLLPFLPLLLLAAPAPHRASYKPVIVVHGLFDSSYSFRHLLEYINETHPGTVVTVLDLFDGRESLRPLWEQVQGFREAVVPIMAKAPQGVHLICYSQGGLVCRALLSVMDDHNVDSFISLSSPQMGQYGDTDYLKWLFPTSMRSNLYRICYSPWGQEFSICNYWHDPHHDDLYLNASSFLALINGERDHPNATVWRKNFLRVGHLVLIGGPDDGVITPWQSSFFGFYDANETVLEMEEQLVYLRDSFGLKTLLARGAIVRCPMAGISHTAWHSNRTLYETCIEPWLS
Chain of UniProt Q6EEV4 (Q6EEV4 whole entry, looked up): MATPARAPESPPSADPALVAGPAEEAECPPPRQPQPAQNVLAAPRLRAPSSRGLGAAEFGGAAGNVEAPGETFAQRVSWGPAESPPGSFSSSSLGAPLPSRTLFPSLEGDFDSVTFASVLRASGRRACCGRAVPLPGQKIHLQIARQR
Chain of UniProt Q9NYI0 (Q9NYI0 whole entry, looked up): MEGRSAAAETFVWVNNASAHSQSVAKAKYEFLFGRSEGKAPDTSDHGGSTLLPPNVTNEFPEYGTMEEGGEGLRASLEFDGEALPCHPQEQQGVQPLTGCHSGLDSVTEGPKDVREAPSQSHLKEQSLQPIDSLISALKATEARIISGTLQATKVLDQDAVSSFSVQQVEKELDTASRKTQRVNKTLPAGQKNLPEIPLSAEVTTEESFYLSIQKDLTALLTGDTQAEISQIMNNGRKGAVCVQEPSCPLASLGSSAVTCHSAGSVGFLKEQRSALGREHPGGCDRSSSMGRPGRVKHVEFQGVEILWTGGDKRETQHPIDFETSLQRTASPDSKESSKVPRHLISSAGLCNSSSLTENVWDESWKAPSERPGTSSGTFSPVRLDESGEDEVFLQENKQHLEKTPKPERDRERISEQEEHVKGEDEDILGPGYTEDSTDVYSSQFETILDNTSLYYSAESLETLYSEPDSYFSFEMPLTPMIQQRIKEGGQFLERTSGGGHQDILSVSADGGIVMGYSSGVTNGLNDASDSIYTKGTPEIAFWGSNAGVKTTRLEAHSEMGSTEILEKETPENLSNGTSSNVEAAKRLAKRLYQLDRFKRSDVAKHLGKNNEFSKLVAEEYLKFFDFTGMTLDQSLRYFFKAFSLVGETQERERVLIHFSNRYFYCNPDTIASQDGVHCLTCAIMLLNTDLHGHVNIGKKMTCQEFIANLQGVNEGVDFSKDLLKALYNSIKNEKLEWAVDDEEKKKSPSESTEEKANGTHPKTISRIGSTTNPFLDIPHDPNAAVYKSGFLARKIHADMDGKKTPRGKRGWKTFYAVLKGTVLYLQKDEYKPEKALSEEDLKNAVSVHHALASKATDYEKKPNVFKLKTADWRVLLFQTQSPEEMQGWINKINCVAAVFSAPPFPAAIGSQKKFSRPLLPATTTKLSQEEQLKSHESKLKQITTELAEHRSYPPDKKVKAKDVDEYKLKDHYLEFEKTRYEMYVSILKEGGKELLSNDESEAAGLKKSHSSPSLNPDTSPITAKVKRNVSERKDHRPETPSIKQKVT
Chain of UniProt Q9BZL4 (Q9BZL4 whole entry, looked up): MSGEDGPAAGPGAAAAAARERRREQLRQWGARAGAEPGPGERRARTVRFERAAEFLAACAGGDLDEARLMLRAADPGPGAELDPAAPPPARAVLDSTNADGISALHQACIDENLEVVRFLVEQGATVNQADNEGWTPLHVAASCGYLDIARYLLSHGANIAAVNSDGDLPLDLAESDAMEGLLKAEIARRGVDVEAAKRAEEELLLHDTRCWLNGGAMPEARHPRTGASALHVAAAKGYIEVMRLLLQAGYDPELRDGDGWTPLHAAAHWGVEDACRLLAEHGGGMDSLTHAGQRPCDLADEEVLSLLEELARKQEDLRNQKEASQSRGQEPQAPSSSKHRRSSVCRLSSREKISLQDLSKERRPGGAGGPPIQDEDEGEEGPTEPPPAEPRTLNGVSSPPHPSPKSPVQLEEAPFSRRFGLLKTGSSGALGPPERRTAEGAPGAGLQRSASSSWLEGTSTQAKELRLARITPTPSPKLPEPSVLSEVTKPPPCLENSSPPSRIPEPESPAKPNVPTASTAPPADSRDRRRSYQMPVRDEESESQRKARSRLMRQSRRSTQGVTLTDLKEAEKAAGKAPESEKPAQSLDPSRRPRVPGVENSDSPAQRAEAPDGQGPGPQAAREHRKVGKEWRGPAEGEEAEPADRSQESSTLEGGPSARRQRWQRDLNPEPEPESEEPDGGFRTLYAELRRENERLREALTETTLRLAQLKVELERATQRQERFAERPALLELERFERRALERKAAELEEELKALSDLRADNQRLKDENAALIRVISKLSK
Chain of UniProt Q16401 (Q16401 whole entry, looked up): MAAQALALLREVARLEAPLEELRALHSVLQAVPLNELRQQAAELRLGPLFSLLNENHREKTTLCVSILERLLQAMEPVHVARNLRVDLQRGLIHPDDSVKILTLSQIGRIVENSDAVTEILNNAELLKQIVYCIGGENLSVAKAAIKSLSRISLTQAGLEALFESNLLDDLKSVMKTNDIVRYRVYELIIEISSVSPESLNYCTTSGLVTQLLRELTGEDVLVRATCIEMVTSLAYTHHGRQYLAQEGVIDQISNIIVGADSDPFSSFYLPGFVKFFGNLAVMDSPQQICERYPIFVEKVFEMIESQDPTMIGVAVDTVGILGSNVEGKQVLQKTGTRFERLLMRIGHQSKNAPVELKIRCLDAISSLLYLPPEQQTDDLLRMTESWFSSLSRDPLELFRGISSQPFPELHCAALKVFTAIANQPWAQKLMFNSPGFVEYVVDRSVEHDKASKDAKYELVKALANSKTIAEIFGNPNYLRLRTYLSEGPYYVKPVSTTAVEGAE
Chain of UniProt Q9H814 (Q9H814 whole entry, looked up): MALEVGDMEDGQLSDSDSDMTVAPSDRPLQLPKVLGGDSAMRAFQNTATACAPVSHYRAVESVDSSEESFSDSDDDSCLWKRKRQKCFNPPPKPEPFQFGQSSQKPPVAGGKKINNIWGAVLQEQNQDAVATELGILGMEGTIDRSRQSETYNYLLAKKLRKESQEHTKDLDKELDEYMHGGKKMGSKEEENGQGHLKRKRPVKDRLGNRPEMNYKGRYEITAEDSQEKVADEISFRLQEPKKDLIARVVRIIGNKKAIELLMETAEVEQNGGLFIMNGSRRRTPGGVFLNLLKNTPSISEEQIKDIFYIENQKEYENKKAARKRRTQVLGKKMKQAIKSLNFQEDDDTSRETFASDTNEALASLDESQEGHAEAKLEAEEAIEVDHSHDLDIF
Chain of UniProt Q7RTV0 (Q7RTV0 whole entry, looked up): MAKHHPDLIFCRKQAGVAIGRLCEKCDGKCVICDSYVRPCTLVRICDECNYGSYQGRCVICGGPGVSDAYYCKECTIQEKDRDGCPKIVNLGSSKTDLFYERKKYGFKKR
Chain of UniProt Q9UG56 (Q9UG56 whole entry, looked up): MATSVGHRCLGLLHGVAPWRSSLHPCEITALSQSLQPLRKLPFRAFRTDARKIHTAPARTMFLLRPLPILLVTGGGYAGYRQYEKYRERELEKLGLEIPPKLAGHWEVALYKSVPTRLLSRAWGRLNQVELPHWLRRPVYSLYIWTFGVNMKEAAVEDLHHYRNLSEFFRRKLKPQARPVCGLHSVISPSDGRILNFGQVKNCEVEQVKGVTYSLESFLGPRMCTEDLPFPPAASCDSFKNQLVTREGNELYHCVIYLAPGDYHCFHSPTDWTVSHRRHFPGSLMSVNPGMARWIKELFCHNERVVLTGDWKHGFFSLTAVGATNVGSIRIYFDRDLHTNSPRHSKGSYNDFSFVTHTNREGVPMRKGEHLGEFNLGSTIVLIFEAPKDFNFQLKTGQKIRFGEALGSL

log2 fold change, inactive:
POLA1 (UniProt P09884) -0.106
PRKAB1 (UniProt Q9Y478) -0.145
PCTP (UniProt Q9UKL6) -0.072
PNN (UniProt Q9H307) 0.172
PLCG1 isoform 2 (UniProt P19174) 0.021
PPT2 isoform 3 (UniProt Q9UMR5) -0.04
PPP1R12C (UniProt Q9BZL4) 0.038
PECAM1 (UniProt P16284) -0.071
PDPK1 (UniProt O15530) -0.037
PISD (UniProt Q9UG56) -0.009
PHF5A (UniProt Q7RTV0) -0.101
PTGFRN (UniProt Q9P2B2) -0.007
PHAX (UniProt Q9H814) -0.005
PSD3 (UniProt Q9NYI0) -0.013
POLR2M (UniProt Q6EEV4) 0.056
PSMD5 (UniProt Q16401) 0.017
